The list is not random: actives were taken first. Their share in the collection is about 2.3%.
HSP90 inh = HSP90 refolding inhibition in rabbit reticulocyte lysate; inhibition, % at 5.6 µM; 0.91% of 290,000 active; luciferase refolding luminescence, 3 h;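 active = inhibition above the screen-wide mean plus 3 SD, computed separately per campaign, cut at about 16% in these data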;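 note: inhibitors lower the luminescence because luciferase stays unfolded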
SENP8 block-1 = blocks the human protease SENP8; Q96LD8; purified SENP8, Z-RLRGG-aminoluciferin cleavage, luminescence; inhibition, % at 10 µM; 1.2% of 330,000 active; AID 2540; in the data active = inhibition above about 50%
Target sequence (Q96LD8 whole entry, looked up): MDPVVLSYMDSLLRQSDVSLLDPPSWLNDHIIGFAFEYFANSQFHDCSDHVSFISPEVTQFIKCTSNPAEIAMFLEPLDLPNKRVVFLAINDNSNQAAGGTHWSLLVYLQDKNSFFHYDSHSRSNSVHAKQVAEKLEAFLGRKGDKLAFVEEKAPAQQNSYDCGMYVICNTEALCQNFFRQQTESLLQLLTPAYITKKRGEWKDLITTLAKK
SENP8 block-2 = SENP8 (human) protease inhibition; Q96LD8; recombinant SENP8, Nedd8 substrate fluorescence; inhibition, % at 20 µM; 0.64% of 360,000 active; in the data active = inhibition mostly above about 40%, no sharp cut-off; inactive = mostly below about 27%
LGR2 antag = Drosophila LGR2 receptor signaling inhibition; 0.35% of 380,000 active; HEK293 LGR2, CRE-luciferase, bursicon-stimulated, 4 h; inhibition, % at 9.99 µM;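 active = drop in luminescence signal, shown as inhibition above about 50% in the replicate tests, limit read from the data, passing the limit was not always enough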;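 note: agonist challenge used bursicon conditioned medium at about half maximal strength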
SENP6 inh = SENP6 protease inhibition | 1.8% of 330,000 active | inhibition, % at 10 µM | Q9GZR1 | Recombinant SENP6 catalytic domain, aminoluciferin luminescence;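 active = inhibition above about 50% at the single tested dose, limit read from the data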
SENP7 block = SENP7 protease inhibition | 1.5% of 330,000 active | recombinant SENP7, Z-RLRGG-aminoluciferin luminescence, 40 min | Q9BQF6 | AID 434973 | inhibition, % at 5 µM;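 active = inhibition above about 50% at the single test dose, limit read from the data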
Hits are given with their value; 0 = inactive; - = no result shown.

SMILES	HSP90 inh	SENP8 block-1	SENP8 block-2	LGR2 antag	SENP6 inh	SENP7 block
CC(=O)Nc1cccc(C(=O)/C=C/c2ccc(Br)cc2)c1	0	0	0	60	0	0
C[C@H]1CN([C@@H](C)CO)C(=O)c2cc(NS(=O)(=O)c3cn(C)cn3)ccc2O[C@H]1CN(C)S(=O)(=O)c1ccc(Cl)cc1	-	-	-	0	-	-
Oc1c(CN2CCOCC2)cc(CN2CCOCC2)c(O)c1O	-	-	52	0	-	-
CC1CCN(c2ccc(/C=N/n3nnnc3N)cc2[N+](=O)[O-])CC1	0	0	0	0	0	0
COc1ccc(/C=C2/C(=O)N(c3ccccc3)N=C2C)cc1	-	0	91.4	-	0	0
Cn1cc([N+](=O)[O-])c(C(=O)N/N=C\c2c[nH]c3ccccc23)n1	0	0	0	0	0	0
CNC(=O)C[C@@H]1CC[C@H]2[C@@H](COc3ccc(NC(=O)c4cc(F)cc(F)c4)cc3C(=O)N2C)O1	-	-	-	0	-	-
COC(=O)[C@]12CCCCC=C1N(Cc1cccc3ccccc13)C(=O)[C@H](CC(=O)NCc1ccc(OC)c(OC)c1)C2	-	-	0	88.7	-	-
Cc1ccc(-c2cn3nc(C)c(C)nc3n2)cc1	0	53	0	-	0	0
Cc1ccc(S(=O)(=O)N[C@@H]2CC[C@H](CC(=O)N3CCC(Cc4ccccc4)CC3)O[C@H]2CO)cc1	-	-	-	0	-	-
N#Cc1c(N)n(C2OC(CO)C(O)C2O)c2ncnc(N)c12 (stereo not drawn)	-	-	0	91	-	-
CC1CCCN(c2ccc(/C=C(\C#N)c3nn(-c4ccccc4)c(N)c3C#N)cc2[N+](=O)[O-])C1 (stereo not drawn)	0	0	47	-	0	0
CC(C)Oc1ccc(C(=O)Nc2nnc(SCC(=O)N3CCOCC3)s2)cc1	16.1	0	0	74.1	0	0
C[C@@H]1CN([C@@H](C)CO)C(=O)c2cc(C#CCN(C)C)cnc2O[C@H]1CN(C)Cc1cccc(C(=O)O)c1	-	-	-	0	-	-
O=C(Nc1cccc(NC(=O)c2cccs2)c1)c1ccc([N+](=O)[O-])o1	33	0	0	0	0	0
COc1ccc(NC(=O)c2cccc3c(-c4cnn(C)c4)coc23)cc1	-	-	0	0	-	-
O=C(Nc1ccc(S(=O)(=O)N2CCCCC2)cc1)c1ccc(CN2CCc3ccccc3C2)cc1	0	0	53.1	-	0	0
CCOc1ccc2nc(N3CCC(C(=O)N4CCN(C5CCCCC5)CC4)CC3)sc2c1	0	0	0	0	0	0
COc1ccc(/C=C2/C(=O)N(c3ccccc3)N=C2C)cc1OC	0	0	74.8	0	0	0
CCCCOc1cccc(-c2cc(C(=O)NNC(=S)NCC)c3ccccc3n2)c1	0	0	0	-	0	0
COc1ccc(S(=O)(=O)Nc2cccc3c2O[C@H](CN(C)Cc2ccc(Cl)c(Cl)c2)[C@@H](C)CN([C@@H](C)CO)C3=O)cc1	-	-	-	0	-	-
CC1=NN(c2ccccc2)C(=O)/C1=C/C=C/c1ccc(N(C)C)cc1	0	-	37.5	-	-	-
O=C(NN1C(=O)/C(=C\c2ccc(O)c([N+](=O)[O-])c2)SC1=S)c1ccccc1Cl	0	0	67.7	0	0	0
CCSc1nnc(NC(=O)C2(C)Cc3ccccc3C(=O)O2)s1 (stereo not drawn)	0	0	0	-	0	0
COc1cc(C(=O)Nc2nc3ccc(S(C)(=O)=O)cc3s2)cc(OC)c1C	0	0	0	0	0	0
SMILES	HSP90 inh	SENP8 block-1	SENP8 block-2	LGR2 antag	SENP6 inh	SENP7 block
CCOC(=O)CNC(=O)CSc1nnc(NC(=O)c2ccc(C)cc2)s1	0	0	0	72.7	0	0
C/C(=N/NC(=O)CCc1ccccc1)c1ccc2c(c1)OCO2	0	0	0	0	0	0
CCN1CCN(CCNC(=O)Cn2c(=O)c3cccn3c3ccc(F)cc32)CC1	0	0	0	0	0	0
COc1ccc(Nc2cccc(Cl)c2)c(C(=O)O)c1	0	0	0	0	0	0
O=C(C1=C[C@H](C2CC2)C[C@H](OCCCCO)O1)N1CCN(Cc2ccc3c(c2)OCO3)CC1	16.8	0	0	0	0	0
N#Cc1cc2c(nc1SCc1nc3ccccc3[nH]1)CCC2	0	54	-	-	81	0
O=c1c(N=Nc2ccccc2)c[nH]n1-c1ccccc1	-	-	54	0	-	-
O=[N+]([O-])c1cc(Cl)cc(/C=N/n2cnnc2)c1O	0	0	47.2	0	0	0
Cc1oc(-c2cc(Cl)cc(Cl)c2)cc1C(=O)NCCc1ccccc1	0	0	0	0	0	0
CC(C)NC(=O)N[C@@H]1CC[C@H](CCNC(=O)C2CCOCC2)O[C@H]1CO	-	-	-	0	-	-
C[C@H]1CN([C@@H](C)CO)C(=O)CCCn2cc(nn2)CO[C@H]1CN(C)C(=O)Nc1cccc2ccccc12	-	-	-	0	-	-
